Compound activity as filed in PubChem.
SNCA expr inh = reduces expression of the alpha-synuclein gene; HEK-293 SNCA-luciferase knock-in, luminescence, 24 h; Potency, µM (highest dose often 57.2 µM), for the others: at the highest dose activity change, negative = inhibition, actives largely listed as inhibitors; 140,000 tested, 0.17% active; AID 1671194;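 note: plate controls were DMSO cells for no effect and cell-free wells for full effect; nearly all actives have a fitted effect of over 45% in size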
3T3 cytotox = kills NIH 3T3 cells; NIH 3T3 viability, CellTiter-Glo ATP luminescence, 48-72 h; Potency, µM (highest dose often 96.7 µM), inactives show at the top dose activity change, negative = cytotoxicity, usual class: inhibitors; 94,000 tested, 4.3% active; AID 1345082; note: nearly all actives have a fitted effect of over 55% in size
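Luminescent ATP readout (CellTiter-Glo, 10 min RT) after 48 or 72 hr compound exposure of NIH 3T3 cells seeded at 400 cells/well in 1536-well format; quantitative HTS.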
HEK293 tox = kills HEK 293 cells | HEK 293 viability, ATP luminescence (CellTiter-Glo), 48-72 h | Potency, µM (doses to about 115 µM), inactives show at the highest dose activity change, negative = cytotoxicity, most hits filed as inhibitors | 94,000 tested, 6.6% active; note: nearly all actives have a fitted effect of over 60% in size
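ATP-coupled CellTiter-Glo luminescence served as viability read-out, recorded 10 min after reagent addition at room temperature. HEK 293 cells, 250 cells/well, had been incubated with pintool-transferred compound for 48 or 72 hr at 37 degree Celsius.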
FLuc inh = blocks purified firefly luciferase enzyme activity | Potency, µM (top dose mostly 115 µM), usual class: inhibitors | 76,000 tested, 2.5% active | P08659 | purified P. pyralis luciferase, luminescence, biochemical | AID 1347043; note: nearly all actives have a fitted effect of over 65% in size
Target sequence (P08659 whole entry, looked up): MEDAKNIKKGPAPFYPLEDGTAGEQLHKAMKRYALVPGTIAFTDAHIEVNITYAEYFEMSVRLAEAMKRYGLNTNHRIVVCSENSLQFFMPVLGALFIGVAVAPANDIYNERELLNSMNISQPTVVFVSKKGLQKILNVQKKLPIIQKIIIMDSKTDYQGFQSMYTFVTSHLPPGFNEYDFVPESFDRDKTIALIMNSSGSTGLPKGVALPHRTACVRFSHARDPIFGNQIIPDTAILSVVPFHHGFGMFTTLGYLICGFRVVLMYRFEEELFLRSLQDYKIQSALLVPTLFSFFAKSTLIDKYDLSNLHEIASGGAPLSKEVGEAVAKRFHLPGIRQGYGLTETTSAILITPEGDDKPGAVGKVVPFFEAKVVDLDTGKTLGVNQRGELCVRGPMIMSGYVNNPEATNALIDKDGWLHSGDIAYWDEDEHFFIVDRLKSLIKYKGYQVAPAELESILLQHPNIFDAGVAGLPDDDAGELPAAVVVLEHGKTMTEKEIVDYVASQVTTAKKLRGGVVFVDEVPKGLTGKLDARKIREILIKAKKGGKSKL
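Luminescence read by CCD imaging after purified firefly luciferase (10nM final) was added to substrate buffer holding 10uM D-luciferin and 10uM ATP, pH 7.5, pre-dosed with compound.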
hNpr1 antagonist = antagonists of human natriuretic peptide receptor Npr1; P16066; 76,000 tested, 1.6% active; Potency, µM (doses to about 46.3 µM), for inactives: at the top dose activity change, negative = inhibition, most hits filed as inhibitors; HEK293 hNpr1 GloSensor cGMP, ANP-stimulated luminescence; calls by dose curve; note: nearly all actives have a fitted effect of over 60% in size
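HEK293 cells stably expressing human Npr1 and cGMP GloSensor pGS-40F, loaded 2 h with 2% GloSensor reagent, given compound 30 min at room temperature. Luminescence read before and 20 min after 0.1 nM hNppA.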
SNCA viab count = counter-screen for SNCA expression inhibitors: cell viability. HEK-293-SNCA-luc viability, GF-AFC fluorescence, 24 h. Potency, µM (top dose mostly 57.1 µM), for the others: top-dose activity change, negative = cytotoxicity, actives largely listed as cytotoxic. 150,000 tested, 0.12% active. AID 1671193;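 note: 0% = DMSO-treated cells and -100% = medium-only wells without cells; nearly all actives have a fitted effect of over 30% in size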
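HEK-293-SNCA-luc cells (1500/well) plated 24 h, then exposed 24 h to a dilution series; GF-AFC added 30 min at 37C, fluorescence 405/540 nm; normalised to medium-only and DMSO wells, Hill fit.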
Starred values were filed as active, the others as inactive; i = inactive; ? = inconclusive; / = no result given; ! = a repeat was not active; [ ] = dose if it differs, or a comment. The list is not random: actives were taken first. Their share in the collection is about 7.4%. Unless noted, calls come from the whole dose curve; as a rule, active = well fitted curve in the direction sought with a large enough effect; inconclusive = small, poorly fitted or top-dose-only effect, or another doubt; inactive = no such curve, though single readings can be large; an effect the other way counts as inactive or inconclusive. Unless noted, % is set by controls: 0 for no effect and ±100 for the full control effect; potency is the fitted concentration of half-maximal effect.

SMILES	SNCA expr inh	3T3 cytotox	HEK293 tox	FLuc inh	hNpr1 antagonist	SNCA viab count
CCCCCNC(=O)C1CCCN1c1nccc(Nc2ccc(C)cc2)n1 (stereo unspecified)	-23%	?	?	/	/	-9%[12.5 µM]
CN(Cc1cccc(F)c1)Cc1cccc(C(F)(F)F)c1	-5%[87.6 µM]	-4%[138 µM]	3%[172 µM]	/	/	-1%[87.6 µM]
O=C(CCC1CCCC1)NCC1CCCCC(=O)N1 (stereo unspecified)	6%	i	-4%	/	/	-16%
COc1ccc(-c2noc([C@@H]3C[C@H](NC(=O)COCC(=O)O)CN3C)n2)cc1	2%[87.6 µM]	-2%[138 µM]	1%[172 µM]	63µM*	-1%[70.6 µM]	4%[87.6 µM]
O=C(c1ccc(Cl)nc1)N1CCC2(CC1)CC(c1cccc(C(F)(F)F)c1)=NO2	/	?	35µM*!	/	/	/
CCC1Oc2ccc(NS(=O)(=O)c3ccc(C)c(F)c3)cc2CN(Cc2ccc(OC)cc2)C1=O (stereo unspecified)	35%	25µM*	?	i	-20%	-3%
CN(C)c1ccc(C(=O)N[C@H]2C[C@@H](c3nc(-c4ccc5c(c4)OCO5)no3)N(C)C2)cc1	8%	?	?	i	-19%	-17%
C=CCNC(=O)[C@@H]1Cc2cn(Cc3nccn3C)c3cccc(c23)[C@H](CC(C)C)N1	-25%[87.6 µM]	79µM*	?	i	-2%[70.6 µM]	-5%[87.6 µM]
Cc1cc(C(=O)N2CCC3(CC2)CC(CN2CCOCC2)N(C)C3)n(C)n1 (stereo unspecified)	18%	2%	i	/	/	17%
COc1ccc(Nc2ccnc(N3CCCC(C(=O)NCCc4ccccc4F)C3)n2)cc1 (stereo unspecified)	-17%	?	22µM*	/	/	?
COc1ccc(C(=O)Nc2nc3c(s2)C[C@@H]2[C@](C)(CO)[C@H](O)CC[C@@]2(C)[C@@H]3CC(=O)N2CCOCC2)cc1	64%	-14%	-14%	i	-5%	3%
Cc1nn(-c2ccccc2)c2c1C(C1CC1)N(C1CCN(C(=O)c3cccc(Cl)c3)CC1)C2=O (stereo unspecified)	/	-27%	?	/	/	/
COC(=O)CC1Oc2ccc(Cl)cc2-n2cc(-c3ccccc3)nc21 (stereo unspecified)	1%	/	/	/	/	4%
COc1ccc(-c2cc(N3CCC(NC(=O)c4cccc(C#N)c4)C3)n[nH]2)cc1 (stereo unspecified)	1%	?	35µM*	i	-11%	-12%
Cc1ccc(-n2nc(C)c([C@@H]3C=C[C@@H](NCc4cccc(C#N)c4)C3)c2C)cc1Cl	?	?	25µM*	?	?	?
COCCNC(=O)[C@H]1C[C@H](Oc2ccccc2)CN1Cc1cccc(C)c1	12%	-24%	13µM*	i	0%	-5%
CS(=O)(=O)N1CCc2ccc(C(=O)Nc3ccc(F)cc3)cc21	-24%	-21%	?	8.9µM*	?	-5%
CCC(CC)NC(=O)CCC1CCN(C(=O)c2ccc(C)cc2)CC1	7%	-6%	-11%	40µM*	-13%	-27%
CN(C)CCNC(=O)C1CCc2sc(C(=O)N3CCOCC3)cc2C1 (stereo unspecified)	-16%	4%	0%	i	-2%	16%
COc1cccc(C(=O)N2CCC(N3C(=O)c4c(c(C)nn4-c4ccccc4)C3C3CC3)C2)c1 (stereo unspecified)	/	?	35µM*	/	/	/
CN(C)CCNC(=O)c1nc2nc(-c3ccccc3)c(Nc3ccc(F)cc3)cc2n1C	2%[87.6 µM]	?	56µM*	i	2%[70.6 µM]	?
CC(=O)c1cccc(C(=O)N2CCC3(CC2)N=C(c2ccc(C)cc2)NO3)c1	138%	-12%	?	?	-19%	10%
Cc1ccccc1-c1[nH]nc2ncc(-c3cccnc3)nc12	-9%[87.6 µM]	?	?	i	-5%[70.6 µM]	-5%[87.6 µM]
C#CCNC(=O)c1nc(-c2cccc(C(F)(F)F)c2)c2ccccn12	0%[87.6 µM]	?	50µM*	i	-24%[70.6 µM]	-24%[87.6 µM]
COc1ccc(C(=O)N2CC(CNC(=O)N3CCCC3)C3(CCOCC3)C2)cc1F (stereo unspecified)	-12%	-10%	i	/	/	-10%
